Results: the supplement of paper PMC9023506
Counter-ions that a name gives are not always drawn.

System: Danio rerio larvae (5 dpf)
Assay: startle response to 20-s acoustic pulses, difference vs DMSO (percentage points (treated minus DMSO)); higher = more of the behaviour than the DMSO vehicle control
Details: 10 µM; exposure time: 3 h pre-incubation + 3 h imaging
Description: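 5-dpf wild-type zebrafish larvae were imaged in 96-well plates. They were treated with 190 Tocris FDA-approved drugs at 10 µM (1 µl/ml DMSO) for 3 h before and 3 h during imaging at 28.5 °C, 48 larvae per drug. Automated image analysis gave % time moving and optomotor responses. Values are drug group mean minus DMSO vehicle mean (n=844), in percentage points, for 10 behaviours.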

Compound | startle response to 20-s acoustic pulses
CC(=O)O[C@H]1C(=O)[C@@]2(C)[C@H]([C@H](OC(=O)c3ccccc3)[C@]3(O)C[C@H](OC(=O)[C@H](O)[C@@H](NC(=O)c4ccccc4)c4ccccc4)C(C)=C1C3(C)C)[C@]1(OC(C)=O)CO[C@@H]1C[C@@H]2O [Taxol] | -0.529
Nc1nc2[nH]cc(CCc3ccc(C(=O)N[C@@H](CCC(=O)O)C(=O)O)cc3)c2c(=O)[nH]1 [Pemetrexed] | -4.56
Nc1nc(NC2CC2)c2ncn([C@H]3C=C[C@@H](CO)C3)c2n1 [Abacavir hemisulfate] | 6.56
COc1c(C)c2c(c(O)c1C/C=C(\C)CCC(=O)OCCN1CCOCC1)C(=O)OC2 [Mycophenolate mofetil] | 3.73
CCc1ccc(CCOc2ccc(CC3SC(=O)NC3=O)cc2)nc1 (stereo not given) [Pioglitazone hydrochloride] | -3.21
CCOC(=O)c1ncn2c1CN(C)C(=O)c1cc(F)ccc1-2 [Flumazenil] | -1.57
CCCc1nc2c(C)cc(-c3nc4ccccc4n3C)cc2n1Cc1ccc(-c2ccccc2C(=O)O)cc1 [Telmisartan] | 3.69
CC(C)C(=O)OCC(=O)[C@@]12O[C@H](C3CCCCC3)O[C@@H]1C[C@H]1[C@@H]3CCC4=CC(=O)C=C[C@]4(C)[C@H]3[C@@H](O)C[C@@]12C [Ciclesonide] | -4.94
CCOc1cc(CC(=O)N[C@@H](CC(C)C)c2ccccc2N2CCCCC2)ccc1C(=O)O [Repaglinide] | -5.51
Cc1cccc(C)c1OCC(C)N (stereo not given) [Mexiletine hydrochloride] | 0.873
N#Cc1ccc2[nH]cc(CCCCN3CCN(c4ccc5oc(C(N)=O)cc5c4)CC3)c2c1 [Vilazodone hydrochloride] | -6.5
CO[C@H]1/C=C/O[C@@]2(C)Oc3c(C)c(O)c4c(O)c(c5c(nc6cc(C)ccn65)c4c3C2=O)NC(=O)/C(C)=C\C=C\[C@H](C)[C@H](O)[C@@H](C)[C@@H](O)[C@@H](C)[C@H](OC(C)=O)[C@@H]1C [Rifaximin] | 2.34
COc1ccccc1OCCNCC(O)COc1cccc2[nH]c3ccccc3c12 (stereo not given) [Carvedilol] | 4.96
CCc1c2c(nc3ccc(OC(=O)N4CCC(N5CCCCC5)CC4)cc13)-c1cc3c(c(=O)n1C2)COC(=O)[C@]3(O)CC | 1.92
CC(c1cc2ccccc2s1)N(O)C(N)=O (stereo not given) [Zileuton] | -2.9
Cc1nnc(C(C)C)n1C1C[C@H]2CC[C@@H](C1)N2CC[C@H](NC(=O)C1CCC(F)(F)CC1)c1ccccc1 (stereo in doubt) [Maraviroc] | -4.61
CCCCCOC(=O)Nc1nc(=O)n([C@@H]2O[C@H](C)[C@@H](O)[C@H]2O)cc1F [Capecitabine] | 3
Nc1nc(Cl)nc2c1ncn2[C@@H]1O[C@H](CO)[C@@H](O)[C@@H]1F [Clofarabine] | 5.05
Cc1nc(-c2ccc(OCC(C)C)c(C#N)c2)sc1C(=O)O [Febuxostat] | 2.71
C[C@@H](O[C@H]1OCCN(Cc2n[nH]c(=O)[nH]2)[C@H]1c1ccc(F)cc1)c1cc(C(F)(F)F)cc(C(F)(F)F)c1 [Aprepitant] | -6.92

Compound | startle response to 20-s acoustic pulses
C#CCN[C@@H]1CCc2ccccc21 [Rasagiline mesylate] | 2.17
CN(C)CCc1c[nH]c2ccc(Cn3cncn3)cc12 [Rizatriptan benzoate] | 4.29
CN(CCOc1ccc(NS(C)(=O)=O)cc1)CCc1ccc(NS(C)(=O)=O)cc1 [Dofetilide] | 0.873
CC(C)Nc1cccnc1N1CCN(C(=O)c2cc3cc(NS(C)(=O)=O)ccc3[nH]2)CC1 [Delavirdine mesylate] | -4.51
CC(=O)O[C@]1(C(C)=O)CC[C@H]2[C@@H]3C=C(C)C4=CC(=O)CC[C@]4(C)[C@H]3CC[C@@]21C [Megestrol Acetate] | -15.1
COc1cc([C@@H]2c3cc4c(cc3[C@@H](O[C@@H]3O[C@@H]5CO[C@@H](C)O[C@H]5[C@H](O)[C@H]3O)[C@H]3COC(=O)[C@H]23)OCO4)cc(OC)c1O [Etoposide] | -1.98
O=C(O)C[C@H](O)C[C@H](O)/C=C/c1c(C2CC2)nc2ccccc2c1-c1ccc(F)cc1 [Pitavastatin calcium] | 1.52
C=CC(=O)N1CCC[C@@H](n2nc(-c3ccc(Oc4ccccc4)cc3)c3c(N)ncnc32)C1 [Ibrutinib] | 3.06
CCOc1ccccc1OCCN[C@H](C)Cc1ccc(OC)c(S(N)(=O)=O)c1 [Tamsulosin hydrochloride] | 3.87
CC/C(=C(\c1ccccc1)c1ccc(OCCN(C)C)cc1)c1ccccc1 [Tamoxifen citrate] | -0.535
NS(=O)(=O)c1cc2c(cc1Cl)NC(C1CC3C=CC1C3)NS2(=O)=O (stereo not given) [Cyclothiazide] | -0.96
OC(c1cc(C(F)(F)F)nc2c(C(F)(F)F)cccc12)C1CCCCN1 (stereo not given) [Mefloquine hydrochloride] | -13.3
COc1cc2nc(N3CCN(C(=O)c4ccco4)CC3)nc(N)c2cc1OC [Prazosin hydrochloride] | 5.19
O=C(NCC1CCCCN1)c1cc(OCC(F)(F)F)ccc1OCC(F)(F)F (stereo not given) [Flecainide acetate] | 1.77
CC(C)n1c(/C=C/C(O)CC(O)CC(=O)O)c(-c2ccc(F)cc2)c2ccccc21 (stereo not given) [Fluvastatin sodium] | 1.71
Nc1nc(F)nc2c1ncn2[C@@H]1O[C@H](CO)[C@@H](O)[C@@H]1O [Fludarabine] | 3.23
Cc1ccc(NC(=O)c2ccc(CN3CCN(C)CC3)cc2)cc1Nc1nccc(-c2cccnc2)n1 [Imatinib mesylate] | 5.5
CC(=O)S[C@@H]1CC2=CC(=O)CC[C@]2(C)[C@H]2CC[C@@]3(C)[C@@H](CC[C@@]34CCC(=O)O4)[C@H]12 [Spironolactone] | 1.64
CCCC1O[C@@H]2C[C@H]3[C@@H]4CCC5=CC(=O)C=C[C@]5(C)[C@H]4[C@@H](O)C[C@]3(C)[C@]2(C(=O)CO)O1 (stereo not given in full) [Budesonide] | -5.65
COc1cc2nccc(Oc3ccc(NC(=O)C4(C(=O)Nc5ccc(F)cc5)CC4)cc3)c2cc1OC | -5.31
